Shown are actives, neighbours in structure and some others; about 4.8% of the full set was active somewhere.
SMARCA2 act = activators of SMARCA2 function. MG213 cells, MMTV-luciferase reporter, dexamethasone, overnight. activation, % at 9.1 µM. 1% of 370,000 active; in the data active means activation above about 7.8%
DAX1 inh-1 = NR0B1 (DAX1) inhibition. P51843. HEK293 Gal4-DAX1 luciferase reporter, luminescence. inhibition, % at 6.75 µM. 0.99% of 340,000 active. AID 504766;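 active means inhibition above the mean over all tested compounds plus 3 SD, cut at about 4.2% in these data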;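 further: inhibition shows as a rise in luminescence from relieved DAX1 repression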
Target sequence (P51843 207-470 limits assumed): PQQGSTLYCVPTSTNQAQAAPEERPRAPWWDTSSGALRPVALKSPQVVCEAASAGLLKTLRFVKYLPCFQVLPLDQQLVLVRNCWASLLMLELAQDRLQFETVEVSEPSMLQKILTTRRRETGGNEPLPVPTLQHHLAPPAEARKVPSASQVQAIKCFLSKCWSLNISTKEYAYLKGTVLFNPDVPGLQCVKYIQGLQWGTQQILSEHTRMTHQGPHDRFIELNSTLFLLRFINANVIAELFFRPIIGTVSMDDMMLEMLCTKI
ssDAF12 agonist = S. stercoralis DAF-12 activation, primary screen. HEK293 ssDAF-12/GRIP1 lit1-tk-luc reporter, luminescence; % of 3 µM dafachronic acid response. activation, % at 6.8 µM. 1% of 370,000 active. AID 652126;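 active means activation above the mean over all tested compounds plus 3 SD, cut at about 0.9% in these data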
hgDAF-12 ag = hgDAF-12 agonism, primary luciferase screen; HEK293 GAL4-hgDAF12 UAS-luciferase reporter, agonist luminescence; normalized to butyrate control; activation, % at 6.8 µM; 1.8% of 370,000 active; AID 687014;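 active means activation above a cutoff set at the mean of all screened compounds plus 3 SD, cut at about 10% in these data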
hcDAF-12 act = activators of H. contortus DAF-12 nuclear receptor; HEK293 hcDAF-12 lit1-tk-luc reporter, luminescence; 0% DMSO, 100% Δ7-dafachronic acid; activation, % at 6.8 µM; 1.4% of 370,000 active;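 active means activation above the mean of all tested compounds plus 3 SD, cut at about 5.5% in these data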
DAX1 inh-2 = inhibitors of DAX1 repression of SF-1 activated StAR promoter. HEK293T StAR-luciferase reporter, SF-1/DAX-1 repression relief. AID 652010. inhibition, % at 6.8 µM. 1.1% of 370,000 active;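 active means inhibition above the mean over all tested compounds plus 3 SD, cut at about 3.6% in these data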;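 further: higher inhibition means more luminescence from relief of DAX-1 repression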
DAX1 inh confirm = confirmation of human DAX1 (NR0B1) inhibitors; inhibition, % at 6.8 µM; 87% of 2,400 active; AID 652134; shares compounds with DAX1 inh-2; HEK293T StAR-promoter luciferase reporter, SF-1/DAX-1 repression;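 active means inhibition above the average of every tested compound plus 3 SD, cut at about 3.8% in these data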;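 further: active compounds raise luminescence by relieving repression of the StAR reporter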
SF1 AF2mut Luc = counter-screen for DAX1 inhibitors: nonselective inhibitors with SF-1 AF2 mutant; inhibition, % at 6.8 µM; 78% of 2,400 active; HEK293 StAR-luciferase, luminescence; shares compounds with DAX1 inh-2;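 active means inhibition above the mean of all tested compounds plus 3 SD, cut at about 3% in these data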
Of the large screens only hits and unclear results are named; the others gave an inactive call (follow-up assays come after a bar, where shown).

O=C(c1cc(-c2ccc(Cl)c(Cl)c2)on1)N1CCCCCC1	none
Cc1ccccc1NC(=O)Nc1ccc2c(c1)CCC2	DAX1 inh-2 5.0 | DAX1 inh confirm 11 | SF1 AF2mut Luc 5.5
COc1ccc(C(O)c2nc(-c3ccoc3)cs2)cc1 (centres undefined)	none (no result: DAX1 inh-1)
CCOC(=O)C1(C)CCCN(C(=O)c2ccc(F)cc2Cl)C1 (centres undefined)	none (no result: DAX1 inh-1)
CCOC(=O)NC(=O)C(=CNc1cccc(C)c1)C(=O)NC(=O)OCC	none
COc1ccc(NC(=O)C2C3C=CC(C3)C2C(=O)O)cc1 (centres undefined)	none
Cc1noc(C)c1COC(=O)c1ccc(F)c(S(=O)(=O)N2CCOCC2)c1	none
Cc1coc(C)c1C(=O)Nc1ccc2ccccc2c1	ssDAF12 agonist 0.9, DAX1 inh-2 7.4 | DAX1 inh confirm 6.0 | SF1 AF2mut Luc 3.8
Brc1cccc(CNc2nc3ccccc3n2CCN2CCOCC2)c1	none
O=c1cc(CO)[nH]nc1CO	none
S=C(NCCc1ccc(Cl)cc1)NC1CCCCC1	DAX1 inh-2 5.0 | DAX1 inh confirm inactive | SF1 AF2mut Luc 3.0
COc1cc(OC)cc(C(=O)Nc2ccc3nc4n(c(=O)c3c2)CCCCC4)c1	DAX1 inh-2 6.0 | DAX1 inh confirm inactive | SF1 AF2mut Luc inactive
CN(C)c1cccc(C(=O)N/N=C/c2ccccc2F)c1	hgDAF-12 ag 12, DAX1 inh-2 8.5 | DAX1 inh confirm 8.7 | SF1 AF2mut Luc inactive
COc1ccc(Cl)cc1C(=O)NNC(=O)COC(=O)c1cccs1	DAX1 inh-2 6.4 | DAX1 inh confirm inactive | SF1 AF2mut Luc inactive
O=C1C(=O)N(c2cccc(Cl)c2)C(c2ccccc2[N+](=O)[O-])/C1=C(\O)c1ccccc1 (centres undefined)	none (no result: SMARCA2 act, ssDAF12 agonist, hgDAF-12 ag, hcDAF-12 act, DAX1 inh-2)
COc1ccc(C(CNC(=O)c2cccc(S(=O)(=O)N3CCCC3)c2)N2CCCC2)cc1 (centres undefined)	DAX1 inh-2 5.6 | DAX1 inh confirm inactive | SF1 AF2mut Luc inactive
COc1ccc(NC(=S)Nc2cc(C)[nH]n2)cc1Cl	none
CCCCC(=O)Nc1nnc(C2=COCCO2)o1	none
O=C1C=CC(n2cc(F)c(=O)[nH]c2=O)O1 (centres undefined)	none
CCOc1cccc(C(=O)Nc2nnc(-c3ccco3)s2)c1	hgDAF-12 ag 11, DAX1 inh-2 5.0 | DAX1 inh confirm 15 | SF1 AF2mut Luc 5.1
CCC(C)NC(=O)c1cc(S(=O)(=O)N2CCCCC2)c[nH]1 (centres undefined)	none
CCC(=O)Nc1nc2ccc(S(C)(=O)=O)cc2s1	none
Cc1ccn2cc(-c3ccc4c(c3)NC(=O)CO4)nc2c1	hgDAF-12 ag 11, DAX1 inh-2 5.3 | DAX1 inh confirm 8.6 | SF1 AF2mut Luc 6.0
COCc1ccc(C(=O)NC2CCSc3ccccc32)cc1 (centres undefined)	none
COc1cccc(CNC(=S)Nc2ccc3c(c2)c(=O)n(C)n3Cc2ccccc2)c1	none (no result: DAX1 inh-1)
O=C1c2ccccc2C(=O)N1CSc1nnc(Nc2ccccc2F)s1	none
Cn1cc(CCNC(=O)c2ccc3nc(Cc4ccccc4F)oc3c2)cn1	hgDAF-12 ag 12, DAX1 inh-2 5.0 | DAX1 inh confirm 7.1 | SF1 AF2mut Luc 5.8
CC(C)C1Oc2ccccc2C(=O)N(CC(=O)c2ccc3c(c2)OCCO3)C1=O (centres undefined)	DAX1 inh-2 7.6 | DAX1 inh confirm 14 | SF1 AF2mut Luc 8.8
CC(NC(=O)C1CCCC1)c1ccccc1 (centres undefined)	none
CC1=C(C(=O)OCCC#N)C(c2cc3c(cc2Br)OCO3)NC(=O)N1 (centres undefined)	none
Cc1ccc(S(=O)(=O)N2C[C@@H](C)[C@]3(C2)[C@H](O)[C@H](OC(=O)Nc2c(C)noc2C)C[C@H]2C(=O)N(c4ccccc4)C(=O)[C@H]23)cc1	none
CS(=O)(=O)N1CCCCC1c1cc(C(=O)Nc2ccccc2)no1 (centres undefined)	hgDAF-12 ag 11, DAX1 inh-2 6.7 (no result: DAX1 inh-1) | DAX1 inh confirm 7.9 | SF1 AF2mut Luc 7.0
O=C1CCCCC1CCS(=O)(=O)NCc1ccccc1 (centres undefined)	none (no result: DAX1 inh-1)
Cc1ccc(NC(=O)Nc2ccc3c(c2)CCC3)cc1	DAX1 inh-2 5.5 | DAX1 inh confirm 5.3 | SF1 AF2mut Luc 4.6
NC(=O)c1ccccc1N/C=C/C(=O)c1ccc(F)cc1	hgDAF-12 ag 11, DAX1 inh-2 5.2 | DAX1 inh confirm 9.7 | SF1 AF2mut Luc 6.4
Cc1ccc(CNC(=O)Nc2ccc(Cl)cc2)cc1	DAX1 inh-2 5.2 | DAX1 inh confirm inactive | SF1 AF2mut Luc inactive
Cc1cccc(N(C)S(=O)(=O)c2ccc(-c3cnc(C4CC4)o3)cc2)c1	DAX1 inh-2 7.6 | DAX1 inh confirm 15 | SF1 AF2mut Luc inactive
CCc1nnc(NC(=O)c2ccc(S(C)(=O)=O)cc2)s1	none
Cc1ccc(S(=O)(=O)N(C)C)cc1NC(=O)COC(=O)/C=C/c1ccc2ccccc2n1	DAX1 inh-2 5.0 | DAX1 inh confirm inactive | SF1 AF2mut Luc inactive
O=C(NNC(=O)c1ccccc1O)c1cc2ccccc2o1	ssDAF12 agonist 1.1, DAX1 inh-2 5.6 | DAX1 inh confirm 3.8 | SF1 AF2mut Luc 4.0
CCCc1cc(=O)oc2cc(OCC(=O)Nc3cc(C)on3)ccc12	none
COC(=O)C1=CN(c2ccc(C(C)(C)C)cc2)C(N)=C(C#N)C1c1cccc2ccccc12 (centres undefined)	DAX1 inh-2 5.2 (no result: DAX1 inh-1) | DAX1 inh confirm inactive | SF1 AF2mut Luc inactive
Cc1nn(-c2ccccc2)c(Cl)c1/C=N/NC(=O)c1ccn[nH]1	hgDAF-12 ag 13, hcDAF-12 act 5.8, DAX1 inh-2 14 | DAX1 inh confirm 8.8 | SF1 AF2mut Luc 5.8
CCc1ccccc1N1CN(Cc2cccnc2)CNC1=S	none
CN(C)CCN(C(=O)c1ccc2c(c1)CCCC2)c1nc2cc3c(cc2s1)OCCO3	hcDAF-12 act 6.1, DAX1 inh-2 6.0 | DAX1 inh confirm 4.4 | SF1 AF2mut Luc inactive
CSc1ccccc1OCc1cc(C(=O)N(C)Cc2ccc3nsnc3c2)no1	hgDAF-12 ag 11, DAX1 inh-2 5.3 | DAX1 inh confirm 6.5 | SF1 AF2mut Luc 3.1
Nc1nnc(-c2cccc(F)c2)s1	none

Compound activity deposited in PubChem BioAssay by The Scripps Research Institute Molecular Screening Center.
